NFkB transloc pot = enhancers of NFkB p65 translocation in HUVEC – imaging, IL-1B stimulus, high-content imaging, primary screen. HUVEC IL-1B NFkB p65 nuclear translocation imaging. activation, % at 2 µM. 94,000 tested, 0.3% active. AID 819, 2007;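 active = activation above 40%, about the mean plus 3 SD, also judged a hit on visual image review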;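 also: percent activation is computed from the nuclear over cytoplasmic p65 intensity ratio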
PTK2B oligo ant = antagonists of Pyk2 self-association, primary screen, Q293 cells, FERM NanoBiT luminescence, HTS | 99,000 tested, 0.83% active | z-score (the deposit names both 25 µM and 10 µM) | active compounds read low | Protein-tyrosine kinase 2-beta (Homo sapiens), Q14289 | AID 1347419, 2020;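 active = Z-score of -3 or lower, scaled per plate to the spread of control and sample wells; inactive = z-score above -3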;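 also: negative z-score means lost luminescence so less FERM oligomerization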
Target sequence (Q14289 whole entry, looked up): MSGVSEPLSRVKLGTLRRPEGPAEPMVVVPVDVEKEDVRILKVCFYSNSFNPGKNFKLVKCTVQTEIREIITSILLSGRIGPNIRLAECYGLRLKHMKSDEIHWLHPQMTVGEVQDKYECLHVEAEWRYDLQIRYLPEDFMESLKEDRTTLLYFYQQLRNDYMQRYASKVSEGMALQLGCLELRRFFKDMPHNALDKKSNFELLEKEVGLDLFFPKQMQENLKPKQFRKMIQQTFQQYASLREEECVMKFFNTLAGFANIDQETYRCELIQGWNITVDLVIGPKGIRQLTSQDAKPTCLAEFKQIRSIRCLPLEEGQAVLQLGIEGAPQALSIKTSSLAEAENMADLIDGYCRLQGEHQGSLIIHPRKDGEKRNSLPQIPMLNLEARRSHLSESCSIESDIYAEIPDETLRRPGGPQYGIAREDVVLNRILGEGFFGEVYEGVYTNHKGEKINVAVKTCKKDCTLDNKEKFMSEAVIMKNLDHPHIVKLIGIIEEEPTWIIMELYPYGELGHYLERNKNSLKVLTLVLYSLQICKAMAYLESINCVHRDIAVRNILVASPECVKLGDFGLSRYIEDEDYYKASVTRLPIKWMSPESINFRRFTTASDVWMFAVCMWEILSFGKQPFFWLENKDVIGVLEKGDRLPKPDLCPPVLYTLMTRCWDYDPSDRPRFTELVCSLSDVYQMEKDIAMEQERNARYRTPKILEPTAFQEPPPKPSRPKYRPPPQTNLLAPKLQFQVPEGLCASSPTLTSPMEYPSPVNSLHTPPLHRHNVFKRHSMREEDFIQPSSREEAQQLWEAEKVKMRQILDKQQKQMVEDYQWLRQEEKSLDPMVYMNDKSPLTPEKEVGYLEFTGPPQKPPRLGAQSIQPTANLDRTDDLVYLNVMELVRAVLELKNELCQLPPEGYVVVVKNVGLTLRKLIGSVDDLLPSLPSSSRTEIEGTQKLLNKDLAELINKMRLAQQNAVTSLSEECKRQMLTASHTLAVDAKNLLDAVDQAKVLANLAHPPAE
Plk1 PBD FP = Plk1 polo box domain binding inhibitors, primary screen, biochemical, fluorescence polarization; inhibition, %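 (tested at about 20 µM)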; Plk1 PBD phosphopeptide binding; AID 693, 2007; 97,000 tested, 0.13% active; Serine/threonine-protein kinase PLK1 (Homo sapiens), P53350; in the data active = inhibition above about 34%, passing the limit was not always enough
PLK1 kinase inh = human PLK1 kinase inhibitors, primary screen, biochemical, TR-FRET | inhibition, % at 10 µM | recombinant PLK1 kinase, TR-FRET peptide phosphorylation | Serine/threonine-protein kinase PLK1 (Homo sapiens), P53350 | 97,000 tested, 0.53% active | AID 619, 2007;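 active = inhibition of 50% or more in the single-concentration screen; inactive = inhibition below 50%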;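 also: 0% = DMSO max control and 100% = H-89 dihydrochloride min control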
IL1B NFkB inh = inhibitors of IL-1B driven NFkB p65 nuclear import, primary screen, imaging, HUVEC, IL-1B stimulus, high-content imaging; HUVEC IL-1B NFkB p65 nuclear translocation imaging; inhibition, % at 2 µM; 94,000 tested, 0.43% active;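 active = inhibition above about 30% together with a positive call from visual inspection of the well image, limit read from the data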;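 also: nuclear over cytoplasmic p65 intensity ratio measured by imaging; 0% = IL-1B stimulated DMSO wells and 100% = unstimulated DMSO wells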
IL1B cytotox = cytotoxicity in IL-1B stimulated HUVEC, primary screen, cytotoxicity control for IL-1B NFkB translocation project, imaging, Hoechst nuclear count, IL-1B stimulus. cell count reduction, % at 2 µM. HUVEC cell count loss. AID 845, 2007. 94,000 tested, 0.41% active;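 active = cell count reduction more than 3 SD above the screen-wide mean, cut at about 70% in these data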;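 also: normalized per plate to untreated control cells as the no-loss baseline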
* marks the source's active call; other numbers are inactive results; . = no result shown. Shown are actives, neighbours in structure and some others; about 2.2% of the full set was active somewhere.

SMILES	NFkB transloc pot	PTK2B oligo ant	Plk1 PBD FP	PLK1 kinase inh	IL1B NFkB inh	IL1B cytotox
CCOc1ccc(CCNC(=O)Cn2cccc2C(=O)c2ccccc2C)cc1OCC	.	0.38	.	.	.	.
Cc1cccc(C)c1NC(=O)C(c1ccc([N+](=O)[O-])cc1)N(C)C(=O)c1ccccn1 (configuration not stated)	.	0.07	.	.	.	.
COc1ccc(N2C(=O)c3ccccc3NC23C(=O)N(C)c2ccccc23)cc1 (configuration not stated)	-2	0.04	10	-3	2	-14
COc1cccc(N2C(=O)N(c3ccccc3Cl)C3CS(=O)(=O)CC32)c1 (configuration not stated)	14	0.44	9	-11	-14	-115
CCOc1cc(/C=C2/SC(=Nc3ccccc3)N(Cc3cccnc3)C2=O)ccc1OCC#N	-2	-3.6*	10	4	2	8
Cc1ccc(C)c(C(=O)Cn2ncc(Cl)c(Cl)c2=O)c1	-43	-0.74	-29	-7	43*	15
CC(/C=N/n1c(-c2ccccc2)n[nH]c1=S)=C\c1ccco1	2	-0.66	5	-9	-2	-9
CCn1nc(C(=O)OCC(=O)c2c[nH]c3ccccc23)c2ccccc2c1=O	28	-2.5	15	-4	-28	-24
CCOc1ccc(NC(=O)NCCCN2CCCC2)cc1	10	0.51	27	9	-10	-6
CC1(c2ccncc2)Nc2ccccc2-c2nc3ccccc3n21 (configuration not stated)	-1	-0.88	-19	-11	1	-3
Cc1cc(Cl)ccc1NC(=O)CCCN1C(=O)CCC1=O	-43	-0.15	8	-15	43*	-4
Cc1ccc(C)c(N(CC(=O)NC2CCCCC2)C(=O)CCC(=O)Nc2ccccn2)c1	8	.	2	-5	-8	-14
C=CCNC(=S)N1CCN(CCN=CC2=C(O)CC(c3ccco3)CC2=O)CC1 (configuration not stated)	-54	-0.5	6	-3	54*	93*
CCN(CCC(=O)Nc1ccc(Br)c(C)c1)Cc1ccccc1	-50	0.33	2	1	50*	-5
O=C(Oc1cccc(N2C(=O)CCC2=O)c1)c1ccccc1	6	-0.34	17	-6	-6	89*
O=C(O)C1C2C=CC(O2)C1C(=O)Nc1ccc(S(=O)(=O)Nc2ccccc2)cc1 (configuration not stated)	-21	-0.01	-16	-13	21	-2
Cc1ccc(C(=O)NCCCN2CCOCC2)o1	2	0.5	14	-6	-2	-11
O=C(Nc1cccc(Cl)c1)N1CCN2C(=O)c3ccccc3C12c1ccccc1 (configuration not stated)	-8	-3.2*	-6	-7	8	9
O=C(NCc1ccc2c(c1)OCO2)c1cccc(C(=O)NCc2ccc3c(c2)OCO3)c1	0	0.59	-16	-6	0	-34
COCCn1c(CN2CCN(c3cccc(Cl)c3)CC2)nc2c1c(=O)n(C)c(=O)n2C	9	.	28	-6	-9	-39
COc1ccc(S(=O)(=O)Cc2ccc(C(=O)NCc3ccccn3)o2)cc1	.	.	3	68*	.	.
CC1(C)C=C(c2ccc(O)cc2)CC(C)(C)N1	-45	-0.09	-23	-7	45*	-44
CC1CN(Cc2nc3c(c(=O)[nH]c(=O)n3C)n2CC(N)=O)CC(C)O1 (configuration not stated)	35	.	8	51*	-35	-34
O=C(CSc1cn(CCNC(=O)c2ccccc2)c2ccccc12)NCc1ccco1	.	.	-4	67*	.	.
Cc1cc2oc(C(=O)N(Cc3ccccc3)C3CCS(=O)(=O)C3)cc(=O)c2cc1Cl (configuration not stated)	1	0.95	-44	-5	-1	-6
SMILES	NFkB transloc pot	PTK2B oligo ant	Plk1 PBD FP	PLK1 kinase inh	IL1B NFkB inh	IL1B cytotox
O=C(NC1CCCC1)C1CC(=O)N(C2CCCCCCC2)C1 (configuration not stated)	15	-0.15	-15	-11	-15	-14
O=C(Oc1ccc(F)cc1C(=O)/C=C/c1cccs1)c1cccc([N+](=O)[O-])c1	-31	0.35	-29	-8	31*	60
O=C(CN1CCN(c2ccc(F)cc2)CC1)N1CCOCC1	7	-0.34	10	-2	-7	-29
CN(C)Cc1cnc2ccc(Cl)cn12	-97	0.07	-38	-12	97*	87*
CN1/C(=C\C(=O)c2ccco2)c2ccccc2CC1(C)C	-35	-0.12	14	9	34*	7
O=C1CC(C(=O)Nc2ccc(Br)cc2)C2(CCCC2)O1 (configuration not stated)	-25	.	15	-4	25	82*
CC(=O)c1sc(NC(=O)c2ccc(F)c(F)c2)nc1C	-32	-0.27	17	-12	32*	-10
CCc1ccc(C(=O)N/N=C/c2cccc3ccccc23)nc1	.	-0.74	.	.	.	.
COc1cc(S(=O)(=O)N2CCCCC2)ccc1NC(=O)c1ccccc1Cl	-47	-1.4	-12	-14	47*	-36
Cc1occc1C(=O)NC1CCCc2ccccc21 (configuration not stated)	-7	-0.46	24	-7	7	80*
S=C(Nc1ccc(N2CCOCC2)cc1)Nc1ccc2nc(-c3ccco3)c(-c3ccco3)nc2c1	-45	-1.5	-46	0	45*	-3
NC(=O)C1(N2CCCCC2)CCN(C2CC(=O)N(Cc3cccs3)C2=O)CC1 (configuration not stated)	-32	0.82	-7	1	32*	9
COc1ccc(NC(=O)C(C/C=C(/C)Cl)C(C)=O)cc1 (configuration not stated)	-10	1.4	-16	-10	10	-2
O=C(COC(=O)CCC(=O)c1cccs1)Nc1cccc(S(=O)(=O)N2CCOCC2)c1	-5	0.24	18	-12	6	1
N#Cc1cc(Br)ccc1N=C1CCCN1c1ccccc1	.	-0.1	.	.	.	.
Cc1ccccc1N(C)S(=O)(=O)c1ccc2[nH]cc(C(=O)NCC3CCCO3)c(=O)c2c1 (configuration not stated)	.	-3.2*	.	.	.	.
O=C(CCN1CCN(c2ccccc2)CC1)Nc1nccs1	0	-0.08	-5	65*	0	-48
Cc1nc(CS(=O)(=O)c2ccc(Cl)cc2)cc(Sc2ccc(Cl)cc2)n1	4	1.3	9	-2	-4	-9
O=C(N/N=C/c1ccc2cccc(OCc3ccccc3)c2n1)c1ccc(Br)cc1	.	-2.4	-3	-11	.	.
O=C1c2ccccc2C(O)(Cc2ccccc2)N1C1CCCCC1 (configuration not stated)	-37	.	-16	-6	37*	92*
